Measured values reported in PMC4336329 (PLoS ONE, 2015).
Among all 310,000 compounds or so, about 14,000 (4.5%) showed an effect of 50% or more. Effects have a minus sign here. For the sample, strong results were picked, then their nearest neighbours and some compounds at random.

biological target: human ether-à-go-go-related gene (hERG) potassium channel (human, UniProt Q12809); experiment: primary screen, population patch clamp on CHO cells stably expressing hERG; higher = less effect of the substance
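Note: peak tail current of the secondary pulse compared with the same well before compound.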

Chain of human ether-à-go-go-related gene (hERG) potassium channel (Q12809 whole entry, looked up): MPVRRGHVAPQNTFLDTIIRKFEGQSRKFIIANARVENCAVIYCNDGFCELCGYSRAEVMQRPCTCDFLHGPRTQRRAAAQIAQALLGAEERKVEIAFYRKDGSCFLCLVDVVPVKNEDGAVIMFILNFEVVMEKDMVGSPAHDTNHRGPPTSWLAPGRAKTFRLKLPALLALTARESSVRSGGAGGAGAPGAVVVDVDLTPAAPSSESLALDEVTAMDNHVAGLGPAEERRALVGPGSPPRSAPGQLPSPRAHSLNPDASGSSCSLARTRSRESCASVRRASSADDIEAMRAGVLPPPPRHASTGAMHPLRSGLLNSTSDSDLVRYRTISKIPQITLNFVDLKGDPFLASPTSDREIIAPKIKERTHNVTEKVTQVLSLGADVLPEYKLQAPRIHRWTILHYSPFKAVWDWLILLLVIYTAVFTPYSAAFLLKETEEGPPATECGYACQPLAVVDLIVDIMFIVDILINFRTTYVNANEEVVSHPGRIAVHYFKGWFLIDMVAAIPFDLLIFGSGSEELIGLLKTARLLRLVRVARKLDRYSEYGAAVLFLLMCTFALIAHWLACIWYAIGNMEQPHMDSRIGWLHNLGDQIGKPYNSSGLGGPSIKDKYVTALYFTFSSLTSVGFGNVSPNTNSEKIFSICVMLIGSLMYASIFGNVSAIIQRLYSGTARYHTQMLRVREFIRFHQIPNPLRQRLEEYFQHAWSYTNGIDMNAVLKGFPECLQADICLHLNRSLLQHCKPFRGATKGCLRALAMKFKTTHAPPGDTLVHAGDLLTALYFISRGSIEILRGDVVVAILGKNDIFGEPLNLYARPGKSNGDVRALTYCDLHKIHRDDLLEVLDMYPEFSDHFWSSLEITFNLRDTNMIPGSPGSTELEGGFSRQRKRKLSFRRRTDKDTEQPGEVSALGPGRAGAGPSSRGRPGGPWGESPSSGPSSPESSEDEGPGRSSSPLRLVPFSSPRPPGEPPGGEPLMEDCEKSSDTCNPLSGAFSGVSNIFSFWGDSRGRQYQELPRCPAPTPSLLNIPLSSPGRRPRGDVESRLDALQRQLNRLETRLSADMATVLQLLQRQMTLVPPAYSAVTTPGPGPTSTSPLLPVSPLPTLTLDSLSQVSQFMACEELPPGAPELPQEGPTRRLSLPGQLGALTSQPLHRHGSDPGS

| Structure (SMILES) | hERG current change (%, negative = inhibition) at 10uM |
| --- | --- |
| COc1ccc(CC(=O)NNC(=O)CCC(=O)Nc2cc(C)ccc2C)cc1 | 10.4% |
| COc1ccc(C(=O)C2CCN(C(=O)c3ccc(F)cc3)CC2)cc1 | -28.5% |
| CCOC(=O)c1c(NC(C)=O)sc2c(OC)c(Br)ccc12 | 2.16% |
| CCCCOP(=O)(c1ccc(N(C)C)cc1)C(O)c1ccc(C(C)C)cc1 (stereo not drawn) | -13% |
| Cc1ccc2oc(C(=O)NCC(c3ccco3)N(C)C)c(C)c2c1 (stereo not drawn) | -8.52% |
| CN(C)C=Nc1ncc2c3ccccc3n(CCN(C)C)c2c1C#N | -15.7% |
| COC(=O)C1=C(c2ccc(OC(F)(F)F)cc2)C[C@@H]2CC[C@H]1N2C(=O)NCCOc1ccc(OC)cc1 | -26.3% |
| CCN1CCN(CCCN(Cc2ccco2)C(=S)Nc2cc(Cl)ccc2C)CC1 | -61.9% |
| Cc1ccc(OCC(O)CN2CCCC2)cc1 (stereo not drawn) | 11.5% |
| CN(C)C(=O)CCC(=O)N(C)CC1CCCN(CCc2ccc(F)cc2)C1 (stereo not drawn) | -38.1% |
| CCn1cc(CN2CCC(n3nccc3NC(=O)CCOc3ccccc3)CC2)cn1 | -12.9% |
| O=C(OCC(=O)N1CCN(C(=O)c2ccco2)CC1)c1cc(-c2ccco2)nc2ccccc12 | -69.7% |
| COc1ccc(CCCc2nnc(SCC(=O)Nc3cc(C)ccc3C)o2)cc1 | 0.676% |
| CC(/C=N/Nc1nnc(C)c(=O)[nH]1)=C\c1ccccc1 | -10.5% |
| Cc1cccc(NC(=S)NCCc2c[nH]c3ccccc23)c1 | -4.25% |
| COc1ccc(-n2c(SCC(=O)Nc3nccs3)nnc2-c2ccoc2C)cc1 | -80% |
| CCCCCOc1ccc(NC(=O)CSc2cccc3cccnc23)cc1 | 18.8% |
| CCOC(=O)c1nnn(-c2nonc2N)c1COc1c(C=O)cccc1OC | -6.2% |
| O=C(CSc1ccc(-c2cccnc2)nn1)N1CCCCCC1 | 23.2% |
| O=C(ON=C1CCN(c2ccc([N+](=O)[O-])cc2)CC1)c1ccccc1 | -47.5% |
| Cn1c(=O)c2c(nc(CN3CCN(C(=O)c4ccco4)CC3)n2CCCc2ccccc2)n(C)c1=O | -68.5% |
| CC(=O)c1cccc(NC(=O)C(CC(C)C)NC(=O)C2CCCCC2)c1 (stereo not drawn) | -4.77% |
| O=c1c2cc(NC(=S)N3CCC(N4CCCCC4)CC3)ccc2nc2n1CCCCC2 | -3.94% |
| Cc1cccc(-n2c(SCC(=O)NC3CCCC3)nnc2-c2ccoc2C)c1 | -83.2% |
| COCCn1c(SC(C)C(=O)Nc2ccc(Cl)cn2)nnc1-c1ccncc1 (stereo not drawn) | 4.13% |
| Cc1ccc(-n2c(Cc3noc4ccccc34)n[nH]c2=S)cc1 | 8.59% |
| Clc1ccccc1CN1CCN(c2cccc3[nH]ccc23)CC1 | 3.09% |

| Structure (SMILES) | hERG current change (%, negative = inhibition) at 10uM |
| --- | --- |
| COc1cccc(C(C(=O)NC2CCCC2)N(C(=O)c2ccco2)c2ccc(C(C)=O)cc2)c1OC (stereo not drawn) | -13.3% |
| O=C(CN1CCN(S(=O)(=O)c2ccccc2)CC1)Nc1ccc(Cl)c([N+](=O)[O-])c1 | -65% |
| Cc1nc2ccccc2c(=O)n1-c1ccc(F)cc1 | -12.1% |
| O=C(Cn1cncn1)N/N=C/c1cccc(Cl)c1 | 16.3% |
| CCOC(=O)C1=C(C)NC(C)=C(C(=O)OCC)C1c1cn(-c2ccccc2)nc1-c1ccco1 | -1.05% |
| N#CC(c1ccc(Cl)cc1)c1ccc2c(C(F)(F)F)cc(C(F)(F)F)nc2n1 (stereo not drawn) | 6.7% |
| O=C1C=C(c2ccccc2)CC(c2ccc(F)cc2)C1 (stereo not drawn) | -28.2% |
| Cc1cccc2c1-c1sc(C(=O)NCCCN3CCC(C)CC3)cc1CO2 | -77.6% |
| CCOc1ccc(CN2CCN(C3CCSCC3)CC2CCO)cc1 (stereo not drawn) | -74.3% |
| CC1=NN(c2ccc(Cl)cc2)C(=O)C1 | 3.77% |
| COc1ccc(OC(=O)c2cccc([N+](=O)[O-])c2)c(C(=O)/C=C/c2cccs2)c1 | 3.99% |
| CC(NCc1ccc2c(c1)OCO2)c1ccccc1.Cl (stereo not drawn) | 10.4% |
| Cc1ccc(Cl)cc1NC(=O)CC1NC2CCCCC2NC1=O (stereo not drawn) | 17.6% |
| NC(=O)NC(=O)CSc1nnc(-c2ccco2)n1Cc1ccccc1 | 5.78% |
| COc1ccc(C2c3c(ccc4ccccc34)Oc3ncn4nc(-c5ccco5)nc4c32)cc1 (stereo not drawn) | -12.4% |
| CC(C)[C@H](NS(=O)(=O)c1ccccc1)C(=O)OCC(=O)Nc1ccccc1Sc1ccccc1 | 1.98% |
| O=C1CCN(CCc2ccccc2)CCN1CCSc1ccc(Br)cc1 | -80.1% |
| Cc1ccc(NC(=O)CNC(=O)c2ccc3c(c2)OCO3)nc1 | 1.63% |
| COc1ccc2[nH]c(=O)c(CN(c3ccc(C)c(C)c3)S(C)(=O)=O)cc2c1 | 12.9% |
| O=C(CN(Cc1ccco1)C(=O)Cn1nnc(-c2cccs2)n1)NCC1CCCO1 (stereo not drawn) | 6.63% |
| Cc1ccc(C(C)C)c(OCC(O)CNC2CCCC2)c1.Cl (stereo not drawn) | -51.9% |
| c1cncc(-c2noc(C34CC5CC(CC(C5)C3)C4)n2)c1 | -0.918% |
| Cl.c1ccc(SCCN2CCN(c3ccccc3)CC2)cc1 | -10.9% |
| Cc1ccc(NC(=O)CSc2ccc(-c3cccnc3)nn2)cc1 | -12.3% |
| C=CCn1cc(C(=O)NCc2ccc(Cl)cc2)c(=O)c2cc(S(=O)(=O)N(CC)CC)ccc21 | -22.5% |
| CSc1ccccc1NC(=O)CN(C)C(=O)CCc1c[nH]c2ccccc12 | 0.0989% |
| CN(CC(=O)Nc1ccc(C(N)=O)cc1)CC(=O)Nc1ccccc1Cl | -5.04% |
